Measurements taken from PMC7862700, “An all-to-all approach to the identification of sequence-specific readers for epigenetic DNA modifications on cytosine”.

What was measured:
Assay in all cases: DAPPL (digital affinity profiling via proximity ligation, sequencing); 10 mM Tris-HCl pH 7.5, 50 mM NaCl, 1 mM DTT, 4% glycerol, room temperature, 30 min; GST-TFs on glutathione beads, 16-mer random dsDNA library, 0.1% formaldehyde crosslink after washing; high values mean tight binding
FEV = target: T1, FEV (Homo sapiens, UniProt Q99581 1-238); details: protein: recombinant; tags: N-terminal GST; dsDNA, one strand shown
T1 sequence: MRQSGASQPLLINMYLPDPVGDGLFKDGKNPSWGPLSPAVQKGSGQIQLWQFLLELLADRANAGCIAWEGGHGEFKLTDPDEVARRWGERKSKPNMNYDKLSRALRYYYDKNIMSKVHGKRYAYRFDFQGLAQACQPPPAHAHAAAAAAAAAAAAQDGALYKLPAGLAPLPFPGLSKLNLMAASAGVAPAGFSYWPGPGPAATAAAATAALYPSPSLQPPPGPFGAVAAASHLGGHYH
Method in brief: (§1)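 Human transcription factors were made in yeast as GST fusions, captured on glutathione beads and barcoded with DNA. With a tag-only sample included, the pool was incubated with 200 nmole of a random double-stranded 16-mer DNA library in Tris/NaCl/DTT/glycerol buffer at room temperature for 30 min, then crosslinked with 0.1% formaldehyde after washing, ligated by proximity, amplified and sequenced. For binding signal, each hexamer's read frequency for a factor is divided by its frequency for the tag-only sample.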

ETV5 = ETV5 (Homo sapiens, UniProt P41161 1-510); details: protein: recombinant; tags: N-terminal GST; dsDNA, one strand shown
ETV5, sequence (P41161 whole entry): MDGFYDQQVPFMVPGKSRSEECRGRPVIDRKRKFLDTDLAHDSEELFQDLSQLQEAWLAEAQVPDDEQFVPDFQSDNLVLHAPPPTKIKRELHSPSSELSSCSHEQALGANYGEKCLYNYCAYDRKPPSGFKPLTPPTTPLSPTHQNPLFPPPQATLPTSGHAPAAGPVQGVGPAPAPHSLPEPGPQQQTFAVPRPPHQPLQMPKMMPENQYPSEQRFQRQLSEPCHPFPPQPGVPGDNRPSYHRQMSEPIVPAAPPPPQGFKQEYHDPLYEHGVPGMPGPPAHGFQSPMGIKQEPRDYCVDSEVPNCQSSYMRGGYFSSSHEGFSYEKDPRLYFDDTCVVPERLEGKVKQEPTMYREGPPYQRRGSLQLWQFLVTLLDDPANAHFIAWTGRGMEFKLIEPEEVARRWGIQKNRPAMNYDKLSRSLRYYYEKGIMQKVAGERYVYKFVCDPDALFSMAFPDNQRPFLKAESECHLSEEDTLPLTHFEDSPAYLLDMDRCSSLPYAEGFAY
Method in brief: as §1

HSF1 = HSF1 (Homo sapiens, UniProt Q00613 1-529); details: protein: recombinant; tags: N-terminal GST; chain copies: 3; dsDNA, one strand shown
HSF1, sequence (Q00613 whole entry): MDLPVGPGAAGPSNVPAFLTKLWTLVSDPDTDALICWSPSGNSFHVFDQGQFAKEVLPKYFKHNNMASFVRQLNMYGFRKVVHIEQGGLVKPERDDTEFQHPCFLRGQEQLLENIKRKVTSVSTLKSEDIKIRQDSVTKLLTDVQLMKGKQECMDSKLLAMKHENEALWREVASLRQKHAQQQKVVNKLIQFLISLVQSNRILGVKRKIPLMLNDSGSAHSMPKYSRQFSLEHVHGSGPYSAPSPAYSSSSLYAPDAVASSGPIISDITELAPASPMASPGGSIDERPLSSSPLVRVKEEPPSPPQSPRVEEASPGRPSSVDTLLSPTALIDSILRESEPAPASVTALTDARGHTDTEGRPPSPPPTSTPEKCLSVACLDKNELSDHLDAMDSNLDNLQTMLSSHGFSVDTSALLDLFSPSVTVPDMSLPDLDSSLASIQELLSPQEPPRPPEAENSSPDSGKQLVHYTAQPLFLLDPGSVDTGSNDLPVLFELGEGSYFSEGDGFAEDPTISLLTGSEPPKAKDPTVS
Method in brief: as §1

SPIC = target: T2, SPIC (Homo sapiens, UniProt Q8N5J4 1-248); details: protein: recombinant; tags: N-terminal GST; dsDNA, one strand shown
T2 sequence: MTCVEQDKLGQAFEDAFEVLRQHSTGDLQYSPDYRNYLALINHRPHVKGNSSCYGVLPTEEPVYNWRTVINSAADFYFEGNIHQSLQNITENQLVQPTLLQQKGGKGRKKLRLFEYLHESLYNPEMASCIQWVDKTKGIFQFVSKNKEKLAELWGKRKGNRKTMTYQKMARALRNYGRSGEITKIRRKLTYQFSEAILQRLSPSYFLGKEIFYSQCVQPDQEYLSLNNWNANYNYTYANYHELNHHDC
Method in brief: as §1

ELF4 = ELF4 (Homo sapiens, UniProt Q99607 1-663); details: protein: recombinant; tags: N-terminal GST; dsDNA, one strand shown
ELF4, sequence (Q99607 whole entry): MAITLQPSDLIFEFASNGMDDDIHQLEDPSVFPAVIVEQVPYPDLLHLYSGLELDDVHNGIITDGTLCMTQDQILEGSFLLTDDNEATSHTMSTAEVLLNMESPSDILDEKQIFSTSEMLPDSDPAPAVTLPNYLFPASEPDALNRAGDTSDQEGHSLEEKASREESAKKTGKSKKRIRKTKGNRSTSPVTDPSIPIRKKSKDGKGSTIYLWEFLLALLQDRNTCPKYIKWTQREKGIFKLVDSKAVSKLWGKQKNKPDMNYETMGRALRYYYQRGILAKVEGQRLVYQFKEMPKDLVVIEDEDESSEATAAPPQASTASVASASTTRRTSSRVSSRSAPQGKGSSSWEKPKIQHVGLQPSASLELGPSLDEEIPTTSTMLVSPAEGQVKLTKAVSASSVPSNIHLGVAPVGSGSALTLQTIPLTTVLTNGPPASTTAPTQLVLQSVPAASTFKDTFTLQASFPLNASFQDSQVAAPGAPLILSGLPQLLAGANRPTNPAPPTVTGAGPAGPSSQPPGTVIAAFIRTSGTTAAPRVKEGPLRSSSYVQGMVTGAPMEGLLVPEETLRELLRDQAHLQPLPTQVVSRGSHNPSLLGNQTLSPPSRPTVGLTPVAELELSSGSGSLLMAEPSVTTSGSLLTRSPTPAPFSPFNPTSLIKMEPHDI
Method in brief: as §1

ELK4 = target: T3, ELK4 (Homo sapiens, UniProt P28324-2 1-405); details: protein: recombinant; tags: N-terminal GST; dsDNA, one strand shown
T3 sequence: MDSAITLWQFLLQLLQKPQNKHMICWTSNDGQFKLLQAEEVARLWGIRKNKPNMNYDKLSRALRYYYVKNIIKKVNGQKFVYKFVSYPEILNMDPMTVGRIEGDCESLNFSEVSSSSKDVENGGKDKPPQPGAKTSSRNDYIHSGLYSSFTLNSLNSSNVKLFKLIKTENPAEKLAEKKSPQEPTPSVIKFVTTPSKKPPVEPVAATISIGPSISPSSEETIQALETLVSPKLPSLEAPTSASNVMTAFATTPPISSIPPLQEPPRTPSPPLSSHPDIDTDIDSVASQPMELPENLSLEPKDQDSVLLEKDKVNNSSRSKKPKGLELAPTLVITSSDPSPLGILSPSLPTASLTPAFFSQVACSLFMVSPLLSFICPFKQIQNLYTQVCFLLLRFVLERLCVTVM
Method in brief: as §1

ETV2 = target: T4, ETV2 (Homo sapiens, UniProt O00321 1-342); details: protein: recombinant; tags: N-terminal GST; dsDNA, one strand shown
T4 sequence: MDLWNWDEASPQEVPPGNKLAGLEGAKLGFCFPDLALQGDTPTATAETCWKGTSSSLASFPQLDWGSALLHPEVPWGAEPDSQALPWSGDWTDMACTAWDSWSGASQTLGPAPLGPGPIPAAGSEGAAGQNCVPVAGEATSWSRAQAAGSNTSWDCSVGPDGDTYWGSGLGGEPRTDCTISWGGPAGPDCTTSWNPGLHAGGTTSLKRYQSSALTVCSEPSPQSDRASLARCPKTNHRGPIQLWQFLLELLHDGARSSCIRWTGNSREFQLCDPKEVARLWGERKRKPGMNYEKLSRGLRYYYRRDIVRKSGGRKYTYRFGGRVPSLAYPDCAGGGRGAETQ
Method in brief: as §1

ELF3 = target: T5, ELF3 (Homo sapiens, UniProt P78545 1-371); details: protein: recombinant; tags: N-terminal GST; dsDNA, one strand shown
T5 sequence: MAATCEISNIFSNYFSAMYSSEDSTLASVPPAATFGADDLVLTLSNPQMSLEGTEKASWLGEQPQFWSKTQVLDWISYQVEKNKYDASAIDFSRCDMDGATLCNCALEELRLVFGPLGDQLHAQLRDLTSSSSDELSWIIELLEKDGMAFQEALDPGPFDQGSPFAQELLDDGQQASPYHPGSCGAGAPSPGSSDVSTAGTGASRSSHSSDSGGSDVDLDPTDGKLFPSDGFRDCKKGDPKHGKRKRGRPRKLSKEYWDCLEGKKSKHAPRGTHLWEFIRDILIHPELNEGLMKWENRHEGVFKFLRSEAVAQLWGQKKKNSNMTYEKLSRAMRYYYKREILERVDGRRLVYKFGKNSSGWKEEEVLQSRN
Method in brief: as §1

CRX = CRX (Homo sapiens, UniProt O43186 1-299); details: protein: recombinant; tags: N-terminal GST; dsDNA, one strand shown
CRX, sequence (O43186 whole entry): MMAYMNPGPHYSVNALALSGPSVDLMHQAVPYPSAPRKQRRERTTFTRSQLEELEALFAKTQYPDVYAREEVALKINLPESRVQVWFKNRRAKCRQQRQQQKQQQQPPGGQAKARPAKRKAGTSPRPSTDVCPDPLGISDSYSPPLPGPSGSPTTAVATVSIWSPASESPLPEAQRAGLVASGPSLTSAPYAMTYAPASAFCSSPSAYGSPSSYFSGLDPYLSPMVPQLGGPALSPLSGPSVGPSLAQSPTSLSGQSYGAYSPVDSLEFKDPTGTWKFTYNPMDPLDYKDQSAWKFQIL
Method in brief: as §1

ETV1 = ETV1 (Homo sapiens, UniProt P50549 1-477); details: protein: recombinant; tags: N-terminal GST; dsDNA, one strand shown
ETV1, sequence (P50549 whole entry): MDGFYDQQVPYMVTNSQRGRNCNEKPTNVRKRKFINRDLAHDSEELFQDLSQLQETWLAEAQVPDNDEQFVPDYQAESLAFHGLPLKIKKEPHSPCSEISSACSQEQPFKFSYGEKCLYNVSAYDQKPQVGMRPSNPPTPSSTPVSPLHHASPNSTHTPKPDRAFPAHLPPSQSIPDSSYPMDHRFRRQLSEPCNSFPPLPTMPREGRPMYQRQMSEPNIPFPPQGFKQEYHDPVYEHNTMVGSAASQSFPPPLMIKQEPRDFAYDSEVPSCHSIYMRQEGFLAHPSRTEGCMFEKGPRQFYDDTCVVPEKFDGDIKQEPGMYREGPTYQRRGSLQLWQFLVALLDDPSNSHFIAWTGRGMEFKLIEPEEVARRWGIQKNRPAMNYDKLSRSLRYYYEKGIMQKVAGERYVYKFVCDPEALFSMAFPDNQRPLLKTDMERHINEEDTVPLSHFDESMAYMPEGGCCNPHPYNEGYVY
Method in brief: as §1

Q: Which binding signal (FEV) does the source give for TTCGAT here?
A: Its binding signal is 1.27 fold enrichment (6-mer frequency, TF over GST control).

Q: And the binding signal (ETV5)?
A: Its binding signal is 1.36 fold enrichment (6-mer frequency, TF over GST control).

Q: And the binding signal (HSF1)?
A: Its binding signal is 1.79 fold enrichment (6-mer frequency, TF over GST control).

Q: And the binding signal (SPIC)?
A: The binding signal was 1.3 fold enrichment (6-mer frequency, TF over GST control).

Q: And the binding signal (ELF4)?
A: The binding signal was 1.27 fold enrichment (6-mer frequency, TF over GST control).

Q: And the binding signal (ELK4)?
A: The binding signal was 1.16 fold enrichment (6-mer frequency, TF over GST control).

Q: And the binding signal (ETV2)?
A: The binding signal was 1.23 fold enrichment (6-mer frequency, TF over GST control).

Q: And the binding signal (ELF3)?
A: The binding signal was 1.42 fold enrichment (6-mer frequency, TF over GST control).

Q: And the binding signal (CRX)?
A: The binding signal was 1.56 fold enrichment (6-mer frequency, TF over GST control).

Q: And the binding signal (ETV1)?
A: Its binding signal is 1.34 fold enrichment (6-mer frequency, TF over GST control).
